Data published in ChEMBL document CHEMBL3433997, “St. Jude Leishmania screening dataset” (2016).

Legend:
Format in all cases: functional
[1] = target: Solute carrier family 2, facilitated glucose transporter member 1 (Homo sapiens) (UniProt P11166); experiment: ST_JUDE_LEISH: Cytotoxicity at 2uM final concentration against transgenic Leishmania Mexicana promastigotes LmGLUT1 that are glucose transport deficient and complemented with the human glucose transporter GLUT1. Activity is measured by DNA content using SYBR green in vitro
[2] = target: Hexose transporter 1 (Plasmodium falciparum) (UniProt O97467); experiment: ST_JUDE_LEISH: Cytotoxicity at 2uM final concentration against transgenic Leishmania Mexicana promastigotes LmPfHT that are glucose transport deficient and complemented with the Plasmodium falciparum hexose transporter. Activity is measured by DNA content using SYBR green in vitro
[3] = target: Glucose transporter (Leishmania mexicana) (UniProt O61059); experiment: ST_JUDE_LEISH: Cytotoxicity at 2uM final concentration against transgenic Leishmania Mexicana promastigotes LmGT2 that are glucose transport deficient and complemented with the L. Mexicana glucose transporter 2. Activity is measured by DNA content using SYBR green in vitro

Solute carrier family 2, facilitated glucose transporter member 1 (Homo sapiens), sequence (P11166 whole entry): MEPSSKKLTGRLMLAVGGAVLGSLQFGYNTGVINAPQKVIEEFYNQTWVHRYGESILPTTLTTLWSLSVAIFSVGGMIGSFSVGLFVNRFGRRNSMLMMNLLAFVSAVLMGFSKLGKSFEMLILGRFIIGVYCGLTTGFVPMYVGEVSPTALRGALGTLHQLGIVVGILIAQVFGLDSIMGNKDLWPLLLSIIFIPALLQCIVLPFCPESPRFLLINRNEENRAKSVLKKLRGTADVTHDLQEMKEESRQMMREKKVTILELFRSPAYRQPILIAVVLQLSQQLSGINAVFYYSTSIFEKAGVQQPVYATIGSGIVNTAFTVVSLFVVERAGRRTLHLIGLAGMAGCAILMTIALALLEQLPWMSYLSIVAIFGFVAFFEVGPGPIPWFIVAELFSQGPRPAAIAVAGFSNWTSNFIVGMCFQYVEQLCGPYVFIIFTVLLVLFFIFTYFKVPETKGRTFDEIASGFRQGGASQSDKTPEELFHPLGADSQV

SMILES | inhibition [1] | inhibition [2] | inhibition [3]
Cc1cc(=O)c2cc(-c3ccc(OC(F)(F)F)cc3)ccc2[nH]1 | -2.2% | 0.49% | -0.86%
O=C(O)C1Cc2c([nH]c3ccccc23)C(c2ccc(Cl)cc2Cl)N1 (stereo unspecified) | 3.99% | 2.22% | 4.37%
CCCCCC(NCCCC)c1ccc(OCCOc2ccc(C(CCCCC)NCCCC)cc2)cc1 (stereo unspecified) | 60.3% | 86% | 85.3%
Cc1ccc(CN2CCCN(Cc3cccc(NC(=O)c4ccc(Cl)c(Cl)c4)c3)CC2)cc1 | -1.13% | -2.91% | -0.82%
CCN(CC)/C(=N/C(=N)NCc1ccc(Cl)cc1)NCCCCCCN/C(=N\C(=N)NCc1ccc(Cl)cc1)N(CC)CC | 9.05% | 8.96% | 8.12%
CCCCCCCC/C=C\CCCCCCCC(=O)NCc1ccc(O)c(OC)c1 | 8.15% | 7.4% | 5.67%
CCOC(=O)c1[nH]c2cc(Cl)cc(Cl)c2c1/C=C/C(=O)Nc1ccc(-c2cnc(NC(C)=O)[nH]2)cc1 | -1.61% | -2.31% | -1.73%
Cc1cc(NCc2ccccc2)nc(NCc2ccccc2)n1 | 11.8% | 5.78% | 4.43%
CCN(CCNc1nc(NCCc2cnc[nH]2)nc(N(CCC#N)Cc2ccccc2)n1)c1cccc(C)c1 | 12.1% | 12.8% | 6.78%
Cc1cccc2nc(-c3ccc(-c4ccc(NC(=O)NC5CC5c5ccccc5)cc4)cc3)[nH]c12 (stereo unspecified) | 0.9% | -1.52% | 4.78%
Nc1ncnc2nc(-c3ccc(F)cc3)cc(-c3ccc(NC(=O)c4ccccc4)cc3)c12 | 4.74% | 2.67% | 2.02%
O=c1cc(NCCCNC2CCCc3c2ccc2ccccc32)[nH]c2ccccc12 (stereo unspecified) | 4.07% | 4.85% | 2.74%
Cn1nccc1C(=O)NCCNCc1cccc(-c2cccc(-c3nc4cc(C(F)(F)F)ccc4[nH]3)c2)c1 | 2.84% | 1.83% | 0.31%
O=C(NCC(NCCCNc1cc(=O)c2ccccc2[nH]1)c1cc(Br)cc(Br)c1)C1=CCCC1 (stereo unspecified) | 3.18% | 4.82% | 5.79%
COc1ccc2c(ccc3c2ncc2c(=O)n(-c4ccccc4)[nH]c23)c1 | -1.88% | -1.2% | -0.76%
CCN(CCO)CCCC(C)Nc1ccnc2cc(Cl)ccc12 (stereo unspecified) | 7% | 7.44% | 6.05%
Cc1nc(-c2nc(NCc3ccccn3)ncc2-c2ccsc2)sc1C | 6.64% | 5.22% | 5.82%
O=C(CNc1ccncc1)c1c[nH]c2ccccc12 | 0.52% | 2.3% | 0.74%
COc1ccc(C2(CNCC(O)c3cccc([N+](=O)[O-])c3)CCCCC2)cc1OC (stereo unspecified) | 1.34% | 2.95% | 0.33%

SMILES | inhibition [1] | inhibition [2] | inhibition [3]
Cc1c(F)cc(C(=O)NC2CC2)cc1-c1ccc2c(cnn2S(=O)(=O)c2ccc(C#N)cc2)c1 | -0.7% | 1.11% | 0.73%
O=S(=O)(Nc1cccc(CCN2CCC(N3CCCCC3)CC2)c1)c1ccc(-c2ccccc2)cc1 | 3.35% | 5.01% | 3.57%
CN(C)C(=O)c1cc(CNCc2ccccc2)ccc1-c1cccc(CNCc2ccc(-c3ccccc3)cc2)c1 | 0.97% | 3.85% | 3.02%
CN(C)CCNCc1ccc(-c2ccc(-c3nc4ccccc4[nH]3)s2)cc1 | 13.7% | 14.5% | 12.8%
O=C(N/N=C/c1nc2ccccc2[nH]1)c1cccc([N+](=O)[O-])c1 | 2.46% | 1% | 0.25%
Cc1cc(N[C@@H](CC(C)C)C(=O)NC2CCCC2)nc(NCc2ccccc2C)n1 | 4.21% | 4.39% | 1.62%
Cc1noc(-c2ccc(N3CCC(C(=O)N4CCN(C(C)C)CC4)CC3)cc2)n1 | 1.72% | 2.07% | 2%
O=C(CN1CCCC1)Nc1cccc(C(=O)Nc2cccc(C(F)(F)F)c2)c1 | 1.71% | 1.57% | 3.18%
CCn1nc(C(=O)NC2CCOc3ccccc32)c2ccccc2c1=O (stereo unspecified) | -1.12% | -0.92% | -3.49%
O=c1[nH]nc(-c2ccc(N3CCCC3)c([N+](=O)[O-])c2)c2ccccc12 | 2.71% | 3.31% | 4.21%
CC(C)(C)c1ccc(CN2CCC(NC(=O)c3ccc(-c4cccc(F)c4)s3)CC2)cc1 | -0.34% | -2.33% | 2.67%
Clc1cc(Nc2ncnc3sc(C#C[C@H]4CCCN4)cc23)ccc1OCc1cccnc1Cl | 3.83% | 4.71% | 3.35%
Cn1cccc1C(=O)NCC(CCNc1cc(=O)c2ccccc2[nH]1)NCc1cc(Br)cc(Br)c1 (stereo unspecified) | 0.88% | 2.6% | 1.58%
CSc1c(CNCCCNc2cc(=O)c3ccccc3[nH]2)[nH]c2ccccc12 | 5.89% | 4.28% | 4.96%
CC(C)CC(=O)NC1CCN(Cc2c(-c3cccs3)nc3ccccc3c2C(=O)N[C@@H](C)C2CCCCC2)CC1 | 6.03% | 4.72% | 4.36%
CCN(CC)Cc1cccc(-c2cc3c(-c4ccc(C(=O)O)c(C(C)C)c4)ccnc3[nH]2)c1OC | 12% | 8.43% | 7.3%
CN1CCC(Oc2ccc(CN3CC[C@H](NC(=O)c4cc(F)cc(F)c4)C3)c3ccccc23)C1 (stereo partly specified) | 7.53% | 1.81% | 3.76%
CCC(CC)(CCC#N)CN(C[C@@H](O)[C@H](Cc1ccccc1)NC(=O)OC(C)(C)C)S(=O)(=O)c1ccc(OC)cc1 | -0.65% | 0.74% | 0.65%
